The panel holds about 79,000 compounds, 15% with a hit somewhere; the sample as a whole holds those more often. Activity calls are given as the source filed them. Cut-off read from the data, not from the text of the source: active = growth inhibition above about 70%; inactive = the rest.
Key:
[1] = NCI Yeast Anticancer Drug Screen. Data for the rad50 strain (AID 155);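 note: 0% = growth of vehicle-only cultures of the same strain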; details: S. cerevisiae rad50 strain growth inhibition; at 50.0 µM; active compounds read high
How it was run: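 A DNA repair-deficient yeast mutant serves as the test organism; compound-induced growth inhibition is calculated against vehicle-treated cells.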

[2] = NCI Yeast Anticancer Drug Screen. Data for the mec2-1 strain (AID 157); details: S. cerevisiae mec2-1 strain, at 50.0 µM, active compounds read high
How it was run: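 Using mec2-1 yeast: add compound, measure growth, express inhibition versus vehicle-treated cultures.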

[3] = NCI Yeast Anticancer Drug Screen. Data for the sgs1 mgt1 strain (AID 161);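 note: 0% = growth of cultures given vehicle only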; details: S. cerevisiae sgs1 mgt1 strain, at 50.0 µM, active compounds read high
How it was run: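 Percent growth inhibition was derived by comparing compound-exposed mutant yeast with vehicle-exposed cultures. The strain carries alterations in DNA damage repair.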

[4] = NCI Yeast Anticancer Drug Screen. Data for the cln2 rad14 strain (AID 165);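 note: 0% = growth equal to vehicle treated cultures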; details: S. cerevisiae cln2 rad14 strain, at 50.0 µM, active compounds read high
How it was run: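 Yeast strain cln2 rad14, bearing defects in cell cycle control and DNA repair, serves as the test system; values reflect growth inhibition compared with vehicle.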

[5] = NCI Yeast Anticancer Drug Screen. Data for the bub3 strain (AID 167); details: S. cerevisiae bub3 mutant strain, at 50.0 µM, active compounds read high
How it was run: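 Inhibition values come from growth of compound-treated mutant yeast normalised to vehicle-treated controls.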

[6] = NCI Yeast Anticancer Drug Screen. Data for the mlh1 rad18 strain (AID 175); details: S. cerevisiae mlh1 rad18 strain growth inhibition; at 50.0 µM; active compounds read high
How it was run: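 Steps: expose repair-defective yeast to compound; measure growth; express inhibition against vehicle-treated controls.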

Measured: growth inhibition

CC1=CC2OC3CC4OC(=O)/C=C/C=C/C(C(C)O)OCC/C(C)=C/C(=O)OCC2(CC1)C4(C)C31CO1 (stereo unspecified)
active: [1] 92% | [2] 94.1% | [3] 93.3% | [4] 92.2% | [5] 92.6% | [6] 90.7%

c1ccc(CN2C3c4ccccc4C2c2ccccc23)cc1
inactive: [1] -0.15% | [2] -2.2% | [3] -4% | [4] -12.3% | [5] -2.8% | [6] 3%

CCOP(=O)(CC(=O)C1CC1)OCC
inactive: [1] -28.8% | [2] -20.5% | [3] -26.2% | [4] -21.9% | [5] -20.9% | [6] -43.1%

[Cl][Sn]1([Cl])[CH2]CC[CH2][Sn]([Cl])([Cl])[CH2]CC[CH2]1
inactive: [1] 3.4% | [2] 34% | [3] -13.1% | [4] 39.4% | [5] -5.4% | [6] 27.4%

O=[P+](O)c1cccnc1
inactive: [1] 6.6% | [2] -8.05% | [3] 14.2% | [4] 17.4% | [5] 16.7% | [6] 13.8%

c1ccc(N=PNc2ccccc2)cc1 (stereo unspecified)
inactive: [1] -4.7% | [2] -6.25% | [3] -9.5% | [4] -51.6% | [5] 23% | [6] -13.3%

CC(=O)[O-].CC(=O)[O-].[Mn+2].c1ccc(/C(=N\Nc2ccccn2)c2ccccn2)cc1
active: [1] 87.8% | [2] 91.5% | [3] 90.5% | [4] 84.2% | [5] 89.2% | [6] 89.4%

Nc1nc(-c2ccccc2)c[se]1
inactive: [1] 63.6% | [2] 32.3% | [3] 30.6% | [4] 16.6% | [5] -7.65% | [6] 31.4%

N=Cc1c(O)[nH]c(=O)[nH]c1=O
inactive: [1] 1.4% | [2] 8.75% | [3] 3.45% | [4] -10.4% | [5] 0.65% | [6] -0.8%

Nc1noc(N)n1
inactive: [1] -43% | [2] -22.1% | [3] -26.8% | [4] -23.1% | [5] -18.1% | [6] -28.4%

CCC1CC[N-]CC1.CCC1CC[N-]CC1.CCC1CC[N-]CC1.CCC1CC[N-]CC1.N#C[S-].N#C[S-].[Co]
inactive: [1] 23.1% | [2] 16.9% | [3] 34% | [4] 15.3% | [5] 26.8% | [6] 24.8%

CN1C(=O)C[N+]([O-])=C(c2ccccc2)c2cc(Cl)ccc21
inactive: [1] 2.45% | [2] 0.9% | [3] -10.1% | [4] 18.6% | [5] -5.15% | [6] -13.7%

COC1CCC2NCCNC2C1 (stereo unspecified)
inactive: [1] 6.35% | [2] -6% | [3] -9.85% | [4] -22.9% | [5] -8.7% | [6] 2.5%

CCC1C(=O)OCC1Cc1cncn1C (stereo unspecified)
inactive: [1] -11.3% | [2] -8.4% | [3] -17.9% | [4] 0.55% | [5] -9.95% | [6] -17.9%

O=P(O)(O)SP(=O)(O)O.[Zn+2]
inactive: [1] -20.9% | [2] 9.55% | [3] -15.8% | [4] -8.7% | [5] -12.6% | [6] -1.35%

CC[N+]1(CC)CC[N+](CC)(CC)CC1 (tested in a mixture with another compound)
inactive: [1] 6.1% | [2] -28.8% | [3] 4.85% | [4] 0.45% | [5] -0.95% | [6] 29.1%

CCCCCC(=O)C[n+]1ccccc1 (tested in a mixture with another compound)
inactive: [1] -11.7% | [2] -1.4% | [3] -20% | [4] -36% | [5] 24.4% | [6] -9.15%

CC1(C)O[C@]2(C)CC[C@@H]1[C@@H](O)[C@@H]2N1CCCC1
inactive: [1] 1.75% | [2] -8.6% | [3] -6.75% | [4] -33.4% | [5] -6.75% | [6] 0.15%

O=C(NCC(O)CO)c1ccc(N(CCCl)CCCl)c([N+](=O)[O-])c1[N+](=O)[O-] (stereo unspecified)
inactive: [1] 17.1% | [2] 4.7% | [3] 16.3% | [4] 8.1% | [5] 12.7% | [6] 17.1%

O=C1C=CC2(C=C1)CCN=c1c(O)c3c(c(O)c12)=NC=N3
inactive: [1] 15.5% | [2] 7.55% | [3] 8.5% | [4] 29.2% | [5] 11.9% | [6] -4.5%

N#CCc1ccccc1CC#N
inactive: [1] 20.8% | [2] -0.65% | [3] 2.5% | [4] -19.7% | [5] 3.9% | [6] 18.2%

C1CC[N-]CC1.C1CC[N-]CC1.[Cl][Pt+2]([Cl])([Cl])[Cl]
inactive: [1] 4.65% | [2] -10.3% | [3] 7.8% | [4] -48.9% | [5] -0.8% | [6] -18.8%

CCCC[S][Hg][I]
inactive: [4] 38.9%
active: [1] 92.5% | [2] 98.7% | [3] 97.9% | [5] 99.1% | [6] 98.8%

CCCCCCCC(N)CC(=O)O (stereo unspecified)
inactive: [1] -24.2% | [2] -44.2% | [3] -15.8% | [4] -0.7% | [5] -36.6% | [6] -8.05%

CP1(=S)CCC2=C1CCc1cc(O)ccc12 (stereo unspecified)
inactive: [1] 14.4% | [2] -31.8% | [3] 0.4% | [4] -29.8% | [5] -3.65% | [6] 21.4%

COc1cc(C=O)cc(OC)c1OC
inactive: [1] 1.45% | [2] -10.6% | [3] 5.25% | [4] -14.1% | [5] -7.1% | [6] -20.1%

O=C(CC(=O)C(F)(F)F)c1cccs1.O=C(CC(=O)C(F)(F)F)c1cccs1.O=C(CC(=O)C(F)(F)F)c1cccs1.[Tb]
inactive: [1] -5% | [2] 20.6% | [3] 24.6% | [4] -27.5% | [5] -1.5% | [6] 28.2%

C[C@@]12CC/C(=N\OCC(=O)O)C=C1CC[C@H]1C2CC[C@]2(C)C1CC[C@H]2O (stereo partly specified)
inactive: [1] -9.4% | [2] -2.55% | [3] -14.6% | [4] -15.8% | [5] 2.75% | [6] -14.7%

CN(C)c1ccc(C=O)cc1.[C-]#[O+].[C-]#[O+].[C-]#[O+].[Cr]
inactive: [1] -66.2% | [2] -35.5% | [3] -57.5% | [4] 1% | [5] -18.4% | [6] -38.9%

O=C1CC2(CCNCC2)C(=O)N1N1CCCCC1
inactive: [1] -2.5% | [2] 12% | [3] 5.9% | [4] 7.15% | [5] 1.45% | [6] 5.4%

O=C1/C(=C\c2ccc([N+](=O)[O-])cc2)N2CCC1CC2
inactive: [1] -8.3% | [2] 5.3% | [3] -3.65% | [4] -0.45% | [5] 1.75% | [6] 7.05%

N.N.N.N.N.N#Cc1nn[n-]n1.[Cl-].[Co+3]
inactive: [1] 4.95% | [2] 9.25% | [3] 16.8% | [4] 24.4% | [5] 12.3% | [6] 12.9%

CCCCC[CH2][Sn](=[O])[CH2]CCCCC
inactive: [1] 8.25% | [2] 3.35% | [3] -9.4% | [4] -24.6% | [5] 6.8% | [6] -11.4%

O=C1NC2NC3NC(=O)NC3NC2N1 (stereo unspecified)
inactive: [1] 3.6% | [2] 1.85% | [3] 0.2% | [4] -5.25% | [5] 10.2% | [6] -24.4%

CCOC(OC1=C(C#N)CCCC1)C(C)[Se]c1ccccc1 (stereo unspecified)
inactive: [1] 63% | [2] 25.2% | [3] 54.2% | [4] 41.9% | [5] 50.4% | [6] 34%

COc1cccc2c1C(=O)c1c(O)c3c(c(O)c1C2=O)C[C@@](O)(C(=O)CO)C[C@@H]3OC1CC(N2CCOCC2C#N)C(O)C(C)O1 (stereo partly specified)
active: [1] 90.1% | [2] 91.2% | [3] 92.4% | [4] 89.8% | [5] 90.5% | [6] 91%

CN1CCN(C)C12C=c1ccccc1=CC21CC1
inactive: [1] 5.05% | [2] -15.9% | [3] -45.6% | [4] -2.65% | [5] -39.9% | [6] -8.15%

O=S(=O)(O)c1ccc(Cl)cc1
inactive: [1] -0.45% | [2] -3.2% | [3] -1.15% | [4] 23.1% | [5] 0.3% | [6] 9.1%

[Fe+2].[c-]1[c-][c-][cH-][c-]1.[c-]1[c-][c-][cH-][c-]1.c1cc[c]([Pb]([c]2ccccc2)[c]2ccccc2)cc1
inactive: [1] 66.5% | [4] 65.5%
active: [2] 85% | [3] 83.9% | [5] 78.3% | [6] 87.8%

CC(=O)C(=[N+]=[N-])C(=O)N(C)CCC#N
inactive: [1] -7.3% | [2] 6.25% | [3] 11.2% | [4] 13.7% | [5] 7.25% | [6] 20.9%

CC(C)[C@]12O[C@H]1[C@@H]1O[C@]13[C@]1(O[C@H]1C[C@H]1C4=C(C(=O)OC4)[C@@H](O)C[C@@]13C)[C@@H]2O
inactive: [1] -8.4% | [2] -18.4% | [3] 6% | [4] -5.85% | [5] -0.3% | [6] -12.8%

Source: PubChem BioAssay (NCI)
